Measured values: PubChem BioAssay AID1745845 (National Center for Advancing Translational Sciences (NCATS), 2022)
Where “and” joins values, the source holds several entries; their conditions need not be identical. Equal entries are not always repeated. The whole screen tested about 360,000 compounds, of which about 2,600 (0.72%) were called active. Roughly 5% stayed inconclusive and do not appear here. Calls follow the shape of the dose curve; as a rule, active = well fitted inhibition curve with a large enough effect; inconclusive = small, poorly fitted or top-dose-only effect; inactive = no such curve, though single readings can be large or run the other way. The sample as a whole holds a higher share of actives than the screen did.

Assay: Primary qHTS for Inhibitors of ATXN expression; also: nearly all actives have a fitted effect of over 55% in size
Settings: HEK-293 ATXN2-luciferase reporter, luminescence, 24 h; series mostly up to 57 µM; activity change, negative = inhibition: at the top concentration
Method in brief: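 ATXN2-luciferase reporter cells (luciferase flanked by upstream and downstream ATXN2 gene portions) were treated 24 h at 37 °C with compounds at up to 57 uM. SteadyGlo luminescence gave expression; GF-AFC fluorescence gave viability.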
% is scaled to controls: 0 for no effect and ±100 for the full control effect; potency is read from the fitted curve at half-maximal effect.

Activity change, negative = inhibition, inactive:
O=C(OCCN1CCOCC1)c1cccnc1Nc1cccc(C(F)(F)F)c1 -16.6%, Cc1ccc(S(=O)(=O)c2c(Nc3cccc(Cl)c3)sc(C(=O)c3ccc4c(c3)OCO4)c2N)cc1 -24.7%, CCN(CCCNC(=O)CSc1cc(=O)n(C)c2cc(Cl)ccc12)c1cccc(C)c1 0.149%, COc1ccc(CN2C(=O)CC(Cc3ccc(C)cc3)C2=O)cc1OC (configuration not stated) 4.42%, CN(C)c1ccc(NC(=O)CSc2nc(-c3ccco3)cc(C(F)(F)F)n2)cc1 2.66%, CCCCN1C(=O)C(C)=C(C)C1OCCc1ccc(OC)c(OC)c1 (configuration not stated) -2.38%, CN(Cc1ccc(F)cc1)C(=O)CN1C(=O)c2ccccc2S1(=O)=O 20.2%, Cc1cc2nc(NC(=O)c3ccc(S(=O)(=O)N4CCOCC4)cc3)sc2cc1C 0.447%, O=C(NCCC1=CCCCC1)c1ccc2c(c1)N(Cc1ccccc1F)C(=O)c1ccccc1S2(=O)=O -14.3%, CCOC(=O)C/C(C)=N\Nc1ccc([N+](=O)[O-])cc1[N+](=O)[O-] 0%, COc1cc(Cl)cn2c(-c3cccc(NC4CNC4)n3)cnc12 -7.34%, C[C@]12CCC3=C4CCC(=O)C=C4CC[C@@H]3[C@H]1CC[C@@]2(O)CC#N 15.3%, CCCCCc1c(-c2ccc(OC)c(OC)c2)ncn1CCc1ccccc1OC -19.7%, C=CCC[C@@H](CCCCC)OC(=O)/C=C/[C@@H](O)[C@H](O)C[C@H](O)CC=C -13.5%, CN[C@@H]1[C@@H](O)[C@@H](O[C@@H]2[C@H](O)[C@H](O[C@H]3OC(CN)=CC[C@H]3N)[C@@H](N)C[C@H]2N)OCC1(C)O (some centres not stated) 12.2%, Cc1cccc(C(=O)NCCc2nc3ccccc3n2Cc2ccccc2Cl)c1 -3.57%, CC1(C)OC(=O)C2=C(C[C@@H](C3CCCCC3)O[C@@H]2c2ccc(Cl)cc2)O1 -15.8%, COc1ccc(C(=O)COC(=O)CCCC(=O)Nc2cc(C(F)(F)F)ccc2Cl)cc1 12%, COc1ccccc1CNC(=O)CS(=O)(=O)c1cccc2nsnc12 14.6%, COC(=O)/C=C(/C)N -1.98%, Cc1cc(C(C)(C)C)cc(C)c1N -8.09%, CCCCCn1c(=O)[nH]c2cc(C(=O)NCCN(C)CCCC)ccc2c1=O -7.68%, CCOC(=O)c1ccc(NC(=O)CCn2cnnn2)cc1 10.7%, COc1ccc(NC(=O)CCC(=O)Nc2cc(OC)c(NC(=O)c3ccco3)cc2OC)c(OC)c1 -5.94%, COc1ccc(CCNS(=O)(=O)c2cccc3cccnc23)cc1OC 1.2%, COc1cc(/C=N/NC(=O)c2cc(-c3ccccc3C)nc3ccccc23)cc(OC)c1O 1.95%, O=C(COC(=O)CN1C(=O)C2CCCCC2C1=O)Nc1ccc(F)c(F)c1F (configuration not stated) -0.766%, COc1cc(Nc2ncc(F)c(Nc3ccc4c(n3)NC(=O)C(C)(C)O4)n2)cc(OC)c1OC 25.8%, Cc1nnc(N2CCCC(C(=O)NCCN(C)C)C2)c2nn(-c3ccccc3)c(C)c12 (configuration not stated) -23.9%, COc1cccc(CNC(=O)c2cc(=O)[nH]c3ccc(S(=O)(=O)N4CCCCC4)cc23)c1 -1.53%, COc1ccccc1CNC(=O)NCc1noc2ccc(C)cc12 -5.43%, CC(C)Cc1ccc(-c2cc3nc(NCc4cccc(Cl)c4)ccn3n2)cc1 8.54%, CCC(CC)C(=O)N1CCc2cc(OC)c(OC)cc2C1COc1ccc(F)cc1 (configuration not stated) -18.3%, OC(c1ccc(Cl)cc1)c1ncc(-c2ccc(Cl)cc2)[nH]1 (configuration not stated) -18.9%, CNC(=O)c1ccsc1NC(=O)c1ccc(S(=O)(=O)N2CCOCC2)cc1 8.05%, CC1(C(=O)NCc2ccco2)Cc2c(-c3ccc4c(c3)OCO4)ccnc2O1 (configuration not stated) -16%, CCOC(=O)C(NC(C)=O)C(=O)Nc1ccc(OC)cc1 (configuration not stated) -27.3% [at 11.3 µM], O=C(CCN1CCN(C/C=C/c2ccccc2)CC1)Nc1ccccc1Cl -14.6%, COc1ccccc1CNC(=O)c1ccccc1NC(=O)c1nsc2ccccc12 16.5%, Cc1nc2c(OCc3ccc(Cl)cc3Cl)cccn2c1N(C)CC1CC1 -0.165%, O=C(NCC12CC3CC(CC(C3)C1)C2)c1cc2nc(-c3ccccc3)cc(C(F)(F)F)n2n1 12.1%, Cc1ccccc1CSc1nc(-c2ccccc2)nc2c1Cc1c(CO)cnc(C)c1O2 9.66%, CCOC(=O)[C@]12CCCC=C1N(Cc1cccc3ccccc13)C(=O)[C@H](CC(=O)NCC13CC4CC(CC(C4)C1)C3)C2 -16.8%, CCNC(=O)c1cc2n(n1)CCCN(Cc1ccc(C)cc1)C2=O -4.43%, COc1cc(C(CCN2CCN(c3ccccc3)CC2)c2c(OC)cc(OC)c3ccc(=O)oc23)cc(OC)c1OC (configuration not stated) -2.17%

Potency, active:
COc1ccc(CS(=O)/C(Cl)=C(/Cl)C(=O)Nc2ccc(OC)nc2)cc1 (configuration not stated) 2.12 µM, CCN(CC)CCC(c1ccc2c(c1)OCO2)c1c(OC)cc(OC)c2c(-c3ccccc3)cc(=O)oc12 (configuration not stated) 31.6 µM, CN(C)C(=O)c1cccc(-c2cnc3c(NC=O)cc(-c4ccc(F)cc4)cn23)c1 25.1 µM, CC[C@H]1CN2CCc3cc(OC)c(OC)cc3[C@@H]2C[C@@H]1C[C@H]1NCCc2cc(OC)c(OC)cc21 1.41 µM and 112 nM, COc1ccccc1-n1nnnc1S(=O)(=O)Cc1ccc(Cl)cc1 14.1 µM, C=CCn1c(C)cc(C(=O)CN2C(=O)c3ccccc3C2=O)c1C 7.08 µM, Cc1cc(N/N=C\c2ccc(Br)cc2)nc(-n2nc(C)cc2C)n1 10 µM, CC(NCc1ccc2c(c1)nc(NC(=O)c1ccc(-c3cn[nH]c3)s1)n2CC(C)(C)O)C(C)(C)C (configuration not stated) 0.968 µM, CCCCS(=O)(=O)c1oc(-c2cccs2)nc1S(=O)(=O)c1ccccc1 3.16 µM, Cc1ccnc(NC(=O)C2CCN(S(=O)(=O)c3c(C)c(C)cc(C)c3C)CC2)c1 7.94 µM, CCOC(=O)c1cnc(-n2nc(C)cc2C)nc1NNc1cc(C)nc(-c2ccccc2)n1 7.08 µM, CC1=CC(C)(C)Nc2ccc(OC(=O)CN3C(=O)C4CCCCC4C3=O)cc21 (configuration not stated) 31.6 µM
